This is an account of results in PubChem BioAssay AID2783 (National Center for Advancing Translational Sciences (NCATS), 2010).

Inconclusive results are not listed. Activity calls are given as the source filed them. Calls come from the whole dose curve; as a rule, active = well fitted inhibition curve with a large enough effect in the polarisation, with a control signal flat (not every such curve was filed as active); inconclusive = small, poorly fitted or top-dose-only effect, or effect the other way, or a change in a side signal; inactive = no such curve, though single readings can be large or run the other way; the % refers to the polarisation.

For this assay, the target named is Histone-lysine N-methyltransferase 2A (Homo sapiens) (UniProt Q03164). The experiment in a line: Confirmation of Inhibitors Targeting the Menin-MLL Interaction in MLL Related Leukemias: Competition With Fluorescein Labeled MLL-derived Peptide. Particulars: Fluorescence polarization, fluorescein-MLL peptide displacement from menin. (In general: Polarisation of emitted light reports the rotation of a fluorescent probe.)
Histone-lysine N-methyltransferase 2A (Homo sapiens), sequence (Q03164 whole entry, looked up): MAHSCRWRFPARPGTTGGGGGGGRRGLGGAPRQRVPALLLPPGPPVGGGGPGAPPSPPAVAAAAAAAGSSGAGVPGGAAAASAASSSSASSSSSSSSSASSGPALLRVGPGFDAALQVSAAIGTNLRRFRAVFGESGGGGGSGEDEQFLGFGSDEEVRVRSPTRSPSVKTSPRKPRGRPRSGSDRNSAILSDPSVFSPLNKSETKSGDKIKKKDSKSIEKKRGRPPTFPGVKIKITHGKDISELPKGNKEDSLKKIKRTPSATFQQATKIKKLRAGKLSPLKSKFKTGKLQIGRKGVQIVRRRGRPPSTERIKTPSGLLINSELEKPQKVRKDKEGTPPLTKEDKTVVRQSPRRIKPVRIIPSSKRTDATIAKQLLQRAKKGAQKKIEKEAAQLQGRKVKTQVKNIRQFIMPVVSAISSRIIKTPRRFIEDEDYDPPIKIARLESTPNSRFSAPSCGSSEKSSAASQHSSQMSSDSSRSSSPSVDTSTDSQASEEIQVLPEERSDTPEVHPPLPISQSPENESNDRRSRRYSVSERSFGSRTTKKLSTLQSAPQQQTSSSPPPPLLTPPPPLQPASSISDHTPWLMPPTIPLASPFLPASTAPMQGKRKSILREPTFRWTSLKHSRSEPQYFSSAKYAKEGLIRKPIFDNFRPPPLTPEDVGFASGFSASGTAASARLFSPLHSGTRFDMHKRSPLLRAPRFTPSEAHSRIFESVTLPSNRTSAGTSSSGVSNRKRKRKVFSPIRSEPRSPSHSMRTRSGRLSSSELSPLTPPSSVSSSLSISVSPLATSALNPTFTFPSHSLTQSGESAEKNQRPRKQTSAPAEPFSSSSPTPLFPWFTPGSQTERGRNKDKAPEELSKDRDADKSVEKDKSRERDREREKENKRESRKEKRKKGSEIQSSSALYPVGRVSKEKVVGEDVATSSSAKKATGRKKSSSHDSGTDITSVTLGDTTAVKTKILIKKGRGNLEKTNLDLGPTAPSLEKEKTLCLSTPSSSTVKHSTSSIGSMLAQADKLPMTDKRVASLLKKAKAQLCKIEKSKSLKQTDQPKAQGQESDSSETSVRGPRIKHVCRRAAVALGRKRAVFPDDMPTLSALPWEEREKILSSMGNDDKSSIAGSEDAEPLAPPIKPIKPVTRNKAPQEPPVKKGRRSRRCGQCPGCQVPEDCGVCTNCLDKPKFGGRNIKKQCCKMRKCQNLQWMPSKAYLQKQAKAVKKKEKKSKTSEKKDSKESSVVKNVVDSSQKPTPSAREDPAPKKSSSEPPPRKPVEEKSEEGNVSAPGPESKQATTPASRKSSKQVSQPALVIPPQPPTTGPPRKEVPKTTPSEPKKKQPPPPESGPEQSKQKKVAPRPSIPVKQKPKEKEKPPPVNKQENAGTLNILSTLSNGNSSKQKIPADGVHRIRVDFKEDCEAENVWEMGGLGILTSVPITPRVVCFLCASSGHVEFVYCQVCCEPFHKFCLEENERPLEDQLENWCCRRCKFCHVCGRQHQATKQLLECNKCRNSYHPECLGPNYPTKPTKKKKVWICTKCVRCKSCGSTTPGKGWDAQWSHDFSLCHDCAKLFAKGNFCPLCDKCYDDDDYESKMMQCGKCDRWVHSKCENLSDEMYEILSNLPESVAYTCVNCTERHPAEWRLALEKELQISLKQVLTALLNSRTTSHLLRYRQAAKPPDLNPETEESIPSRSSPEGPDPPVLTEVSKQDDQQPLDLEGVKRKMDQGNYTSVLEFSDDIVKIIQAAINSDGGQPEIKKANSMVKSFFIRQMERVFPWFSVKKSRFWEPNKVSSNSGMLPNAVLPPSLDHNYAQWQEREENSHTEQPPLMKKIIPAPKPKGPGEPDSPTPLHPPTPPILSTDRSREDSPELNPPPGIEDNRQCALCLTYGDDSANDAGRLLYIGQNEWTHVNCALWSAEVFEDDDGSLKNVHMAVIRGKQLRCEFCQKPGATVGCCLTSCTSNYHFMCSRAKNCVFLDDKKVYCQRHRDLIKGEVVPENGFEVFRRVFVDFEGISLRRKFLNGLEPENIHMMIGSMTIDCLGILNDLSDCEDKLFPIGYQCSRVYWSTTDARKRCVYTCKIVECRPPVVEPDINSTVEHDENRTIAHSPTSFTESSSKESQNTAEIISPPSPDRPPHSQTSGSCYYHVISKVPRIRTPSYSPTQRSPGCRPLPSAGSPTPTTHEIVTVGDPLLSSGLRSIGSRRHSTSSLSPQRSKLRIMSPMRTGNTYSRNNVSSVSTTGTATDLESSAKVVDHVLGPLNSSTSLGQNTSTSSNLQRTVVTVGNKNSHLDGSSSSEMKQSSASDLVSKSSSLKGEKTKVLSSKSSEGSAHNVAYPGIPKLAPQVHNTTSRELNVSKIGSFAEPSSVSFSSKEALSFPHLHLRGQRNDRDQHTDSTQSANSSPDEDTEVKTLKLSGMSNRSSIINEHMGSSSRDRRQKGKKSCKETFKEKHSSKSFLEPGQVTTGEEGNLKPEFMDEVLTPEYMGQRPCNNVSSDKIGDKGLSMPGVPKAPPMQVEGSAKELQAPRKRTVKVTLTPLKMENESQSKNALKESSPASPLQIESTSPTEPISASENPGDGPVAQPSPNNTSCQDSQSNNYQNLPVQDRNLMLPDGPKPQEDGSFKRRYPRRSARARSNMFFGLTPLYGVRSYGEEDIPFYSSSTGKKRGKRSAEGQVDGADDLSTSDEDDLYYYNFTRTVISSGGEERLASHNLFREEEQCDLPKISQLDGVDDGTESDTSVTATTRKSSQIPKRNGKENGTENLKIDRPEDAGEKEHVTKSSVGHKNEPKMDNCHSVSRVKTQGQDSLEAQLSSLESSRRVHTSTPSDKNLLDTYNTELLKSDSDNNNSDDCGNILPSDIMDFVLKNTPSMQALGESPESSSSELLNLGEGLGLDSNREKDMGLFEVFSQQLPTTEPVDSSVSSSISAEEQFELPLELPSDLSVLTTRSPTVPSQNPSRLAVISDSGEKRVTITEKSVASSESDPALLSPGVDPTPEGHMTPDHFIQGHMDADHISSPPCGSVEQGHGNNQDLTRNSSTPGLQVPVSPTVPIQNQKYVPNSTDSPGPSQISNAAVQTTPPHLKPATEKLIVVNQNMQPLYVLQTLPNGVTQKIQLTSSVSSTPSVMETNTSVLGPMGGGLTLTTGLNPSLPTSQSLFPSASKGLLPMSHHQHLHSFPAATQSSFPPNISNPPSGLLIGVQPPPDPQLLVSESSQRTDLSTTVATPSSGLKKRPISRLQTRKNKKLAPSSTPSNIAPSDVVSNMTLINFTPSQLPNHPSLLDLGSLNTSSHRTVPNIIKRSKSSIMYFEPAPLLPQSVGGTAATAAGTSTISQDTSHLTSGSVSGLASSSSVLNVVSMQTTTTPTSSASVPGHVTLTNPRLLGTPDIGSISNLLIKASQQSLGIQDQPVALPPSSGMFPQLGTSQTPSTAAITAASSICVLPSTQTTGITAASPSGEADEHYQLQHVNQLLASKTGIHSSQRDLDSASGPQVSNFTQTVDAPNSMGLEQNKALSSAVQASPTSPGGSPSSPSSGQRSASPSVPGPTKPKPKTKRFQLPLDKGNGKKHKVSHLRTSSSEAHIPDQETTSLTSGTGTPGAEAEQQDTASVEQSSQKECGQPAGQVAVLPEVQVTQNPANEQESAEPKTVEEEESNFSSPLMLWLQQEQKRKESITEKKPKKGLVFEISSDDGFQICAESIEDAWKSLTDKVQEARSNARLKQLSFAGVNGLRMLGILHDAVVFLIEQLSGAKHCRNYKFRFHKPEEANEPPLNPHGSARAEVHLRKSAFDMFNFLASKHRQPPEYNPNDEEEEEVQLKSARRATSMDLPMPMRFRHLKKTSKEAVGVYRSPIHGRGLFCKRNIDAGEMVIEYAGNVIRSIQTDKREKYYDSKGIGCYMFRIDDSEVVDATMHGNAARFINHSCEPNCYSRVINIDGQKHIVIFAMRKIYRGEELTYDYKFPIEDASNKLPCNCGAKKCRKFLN
Potency is the fitted concentration of half-maximal effect.

As to `c1cc2cc(c1)C[n+]1ccc(c3ccccc31)NCc1ccc(cc1)CNc1cc[n+](c3ccccc13)C2`, the Potency is 126 µM (active).
